Screening results as filed in PubChem BioAssay.
Only some compounds are listed: those with a hit (about 3.5% of all), similar ones and a draw of the others.
MITF primary: human MITF inhibition, primary screen. AlphaScreen MITF homodimerization, bead proximity signal. inhibition, % at 2.6 µM. 650,000 compounds, 0.91% hits; in the data active = inhibition above about 50%
TEAD-YAP block: TEAD-YAP interaction inhibition. HEK-TIYL cells, TEAD-Gal4/YAP UAS-luciferase luminescence. inhibition, % at 9.12 µM. 640,000 compounds, 1.4% hits; in the data active = inhibition above about 32%
FBW7 activator: human FBW7 E3 ligase activation, primary screen; Q969H0; AlphaScreen FBW7–phospho-cyclin E peptide binding, activator screen; normalized activity (activation), % at 26.1 µM; 650,000 compounds, 0.13% hits; in the data active = normalized activity above about 1.9%;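 note: purified mutant Fbw7 with reduced substrate affinity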
GPR151 activ: activates the human receptor GPR151; PathHunter beta-arrestin GPR151 cells, luminescence; activation, % at 11.2 µM; 650,000 compounds, 1% hits; in the data active = activation above about 4.9%
Target sequence (Q8TDV0 whole entry, looked up): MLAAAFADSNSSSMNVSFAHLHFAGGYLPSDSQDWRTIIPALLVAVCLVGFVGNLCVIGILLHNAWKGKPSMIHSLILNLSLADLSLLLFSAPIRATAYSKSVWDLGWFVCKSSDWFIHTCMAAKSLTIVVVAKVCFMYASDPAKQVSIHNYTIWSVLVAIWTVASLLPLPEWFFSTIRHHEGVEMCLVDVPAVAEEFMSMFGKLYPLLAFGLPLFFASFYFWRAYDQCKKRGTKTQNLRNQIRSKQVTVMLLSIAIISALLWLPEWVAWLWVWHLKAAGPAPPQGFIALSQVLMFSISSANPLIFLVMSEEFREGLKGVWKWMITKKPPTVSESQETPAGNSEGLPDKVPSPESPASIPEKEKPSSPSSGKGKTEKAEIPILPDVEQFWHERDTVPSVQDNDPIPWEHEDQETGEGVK
Numbers stand for hits; i = inactive.

SMILES	MITF primary	TEAD-YAP block	FBW7 activator	GPR151 activ
CN(C)c1ccc(C2C(=O)N(C3CCCCC3)CC(=O)N2Cc2cccs2)cc1 (configuration not stated)	i	i	i	i
COc1ccc(CNC(=O)c2cc(-c3ccc(O)cc3)on2)cc1	i	38.5	i	i
c1ccc(-c2cc(NCc3ccco3)nc(-c3ccccn3)n2)nc1	111	59	i	i
COc1cccc(CN(C)C(=O)c2cc3ccc(-c4cn[nH]c4)cc3n2CCN(C)C)c1	i	i	i	i
O=C(COc1ccccc1Cl)NCCCc1ccccc1	i	i	i	i
Cc1ccc(S(=O)(=O)Nc2ccccc2C(=O)Nc2nc3c(C)cccc3s2)cc1	i	45.6	i	i
COc1cc(/C=C(\C#N)c2nn(CCO)c(N)c2C#N)ccc1Oc1ccc([N+](=O)[O-])cc1C#N	i	i	i	i
CN(CCc1ccccn1)Cc1ccc2c(c1)CN(C(=O)CCn1cncn1)CCO2	i	i	i	i
O=C(c1cc2c(s1)CCC2)N1CCC(c2ccncc2)CC1	i	33.0	i	i
CC(C)CNC(=O)COC(=O)c1ccc(O)cc1	i	i	i	i
Cc1ccc2cc3c(nc2c1)-c1ccccc1C3	i	60	i	i
CCOCCCNC1CCN(c2nc(C)c3cc(OC)ccc3n2)CC1	i	48.7	i	i
Cc1ccc(Cl)cc1N1C(=O)NC2CC1(C)Oc1ccc([N+](=O)[O-])cc12 (configuration not stated)	i	i	i	i
CCC(=O)N(/C=C1\Sc2ccccc2C1=O)c1ccc(C)cc1	i	53	i	i
O=C(Nc1ccc(Br)cc1)c1ccc(F)c(S(=O)(=O)NC2CCCCCC2)c1	i	40.4	i	i
COc1ccccc1C1CC(=O)Nc2cc(C)c(C)cc21 (configuration not stated)	i	56.9	i	i
COc1cc(Nc2nc(Nc3cnccn3)nc3c2ncn3C(C)C)cc(OC)c1OC	i	47.5	i	i
COc1nc(NCCN(C(C)C)C(C)C)nc(-c2ccccc2)n1	i	i	i	i
O=C1CCCN1CCCNc1nccc(Nc2ccc(Oc3ccccc3)cc2)n1	i	39	i	i
C=CCOc1ccc(/C=C2/C(=O)ON=C2c2ccccc2)cc1	64.8	i	i	i
Oc1c(C(c2ccncc2)N2CCCCC2)ccc2cccnc12 (configuration not stated)	72.3	i	i	i
CCC(C)CNC(=O)C1CCN(C2CCN(Cc3cccc(C)n3)CC2)CC1 (configuration not stated)	i	i	i	i
COCCN1C(C)=CC(=C2C(=O)NC(=S)NC2=O)C=C1C(F)(F)F	i	45.3	i	i
CCCCN(C)C(=O)C1CCC(CNc2c(N3CCC(C)CC3)c(=O)c2=O)CC1 (configuration not stated)	i	i	i	i
Oc1c(C(Nc2ccccn2)c2ccco2)ccc2cccnc12 (configuration not stated)	i	63	i	i
SMILES	MITF primary	TEAD-YAP block	FBW7 activator	GPR151 activ
O=C(c1cnc2sc3ccccc3n2c1=O)N1CCOCC1	i	i	i	i
Cc1cccc(NC(=O)C2(S(=O)(=O)c3ccc(Cl)cc3)CC2)c1	i	i	4.7	i
c1cncc(CNc2nccc(NC3CC3)n2)c1	i	i	i	i
NC1=C/C(=N\S(=O)(=O)c2ccccc2)c2ccccc2C1=O	i	96	i	i
Cc1cc(C2=NNC(=NCc3ccccc3)SC2)c(C)n1C	i	i	i	i
COc1ccccc1C(=O)Nc1cc2c3c(c1)C1CCCC1CN3CC1CCCC21 (configuration not stated)	i	i	i	i
O=C(NCc1ccccc1)c1noc2c1COc1ccccc1-2	i	i	i	i
c1ccc(-n2cnc3c(NCc4cccnc4)nc(N4CCN(c5ccccn5)CC4)nc32)cc1	i	i	i	i
CSC(Nc1ccc(Br)cc1)=C(C#N)C#N	i	38.1	i	i
OCCOCCN1CCN(Cc2ccc(Br)cc2)CC1	i	i	i	i
C=CCn1c(=NC(=O)c2ccccc2[N+](=O)[O-])sc2cc(NC(C)=O)ccc21	i	49	i	i
Cc1cc(C(F)(F)F)nc(CCNC(=O)Cn2nnnc2CN(C)C(C)C)n1	i	i	i	i
Cc1ccccc1S(=O)Cc1ccc(C(=O)N2CCN(c3ccccn3)CC2)o1 (configuration not stated)	i	42	i	i
COc1cc(Nc2nc(-c3ccc(C(N)=O)cc3)nc3c2ncn3-c2ccsc2)cc(OC)c1OC	i	54	i	i
O=C(CSc1ccc(-c2cccnc2)nn1)NCc1ccccc1Cl	i	i	i	i
COc1ccc(OC)c(N/C=C/C(=O)c2ccccc2)c1	i	95	i	i
Cc1nc2sc3c(c2c2nn(CC(=O)N(C)C)c(=O)n12)CCC(C)C3 (configuration not stated)	i	i	i	i
COC(=O)c1ccc(CSc2nc(C)[nH]c2[N+](=O)[O-])o1	i	i	i	i
O=c1c(O)cc([C@H]2Oc3cc(O)cc(O)c3C[C@H]2O)cc2c([C@H]3Oc4cc(O)cc(O)c4C[C@@H]3O)cc(O)c(O)c12	76	i	i	i
CC(=O)Nc1cccc(NC(=O)CSc2nc(-c3ccco3)cc(C(F)(F)F)n2)c1	i	42	i	i
Cc1cc([N+](=O)[O-])ccc1NC(=O)c1ccccc1NC(=O)c1ccccc1	i	i	i	i
CCCc1cc(C(=O)OC)c(NC(=O)/C=C/C(=O)O)s1	i	37	i	i
CC(C)CNc1cc(N2CCOCC2)c2noc3c2c1C(=O)c1ccccc1-3	52	i	i	i
CCOC(=O)C1=C(O)/C(=C\c2ccc(F)cc2)N=C1C	i	i	i	i
COc1cc(C(=O)N2CCC(O)(c3cccnc3)CC2)cc(OC)c1OC	i	i	i	i
SMILES	MITF primary	TEAD-YAP block	FBW7 activator	GPR151 activ
Cc1c(Cl)cccc1NC(=O)C(=O)N1CCCC1	i	i	i	i
CN1C(=O)/C(=C\C=C\c2ccco2)SC1=S	82	i	i	i
COc1cccc(/C=N/NC(=S)Nc2cccc(C(=O)O)c2)c1O	112	61	i	i
CCOC(=O)CCCCC(=O)c1[nH]c(=O)[nH]c1Cn1ccnc1	i	i	i	i
N#C/C(=C\c1ccccc1[N+](=O)[O-])c1nc2ccccc2c(=O)[nH]1	i	i	i	i
COC(=O)c1ccc(N/C=C2/CCc3ccccc3C2=O)cc1	i	68	i	i
O=C(c1cc(-c2ccncc2)nc2ccc(Cl)cc12)N1CCN(c2ccccn2)CC1	i	40	i	i
CSc1nnc2c(n1)OC(c1ccco1)N(C(=O)c1ccccc1)c1ccccc1-2 (configuration not stated)	i	52.8	i	i
Nc1nc2c(s1)CCc1c-2cnn1-c1ccccc1	i	45	i	i
O=[N+]([O-])c1cc(Cl)c2oc(-c3ccc(O)cc3)nc2c1	i	54.7	i	i
O=C(c1ccc(OC2CSC2)cc1)N1CCC2(CC1)CC(O)(c1nccs1)CO2 (configuration not stated)	i	i	i	i
CC1CN(CC(=O)NCc2cc(F)ccc2F)Cc2cc(Cl)ccc2O1 (configuration not stated)	i	i	i	i
NCCCNc1c2c(nc3cc(-c4cccc(F)c4)nn13)CCC2	i	i	i	i
CCCOc1ccc(/C=N/NC(=O)Cc2cn3ccsc3n2)c(O)c1	i	i	i	i
CCOc1ccc(C(=O)Nc2sc3c(c2C(N)=O)CCN(C(C)C)C3)cc1	i	i	i	i
O=c1[nH]c(N/N=C/c2ccccc2O)nnc1Cc1ccccc1	101.1	59.6	i	i
